This is part of a sample that, as a whole, favours compounds with a hit. Of some 79,000 tested, about 15% had one in any assay. Unmarked numbers belong to inactive results. Active and inactive are the calls of the source. Cut-off read from the data, not from the text of the source: active = growth inhibition above about 70%; inactive = the rest.

A short description of experiment [1]: NCI Yeast Anticancer Drug Screen. Data for the rad50 strain (AID 155).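 Note: 0% = growth of vehicle-only cultures of the same strain.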 The note with it: S. cerevisiae rad50 strain growth inhibition, hits give high values. Summed up:
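Genetically altered yeast (DNA repair pathway); compound treatment; growth inhibition vs vehicle ctrl.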

A short description of experiment [2]: NCI Yeast Anticancer Drug Screen. Data for the mec2-1 strain (AID 157). The note with it: S. cerevisiae mec2-1 strain, hits give high values. The procedure, abridged: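 Cells of the genetically defined mec2-1 yeast strain are incubated with test compound. Inhibition of growth is calculated against vehicle-treated controls.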
A short description of experiment [3]: NCI Yeast Anticancer Drug Screen. Data for the sgs1 mgt1 strain (AID 161).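 Note: 0% = growth of cultures given vehicle only.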 The settings on record: S. cerevisiae sgs1 mgt1 strain, hits give high values. The procedure, abridged: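 Inhibition of yeast growth, normalised to vehicle-treated controls, is reported for a strain bearing genetic alterations in DNA damage repair.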
Experiment [4] is described as follows: NCI Yeast Anticancer Drug Screen. Data for the cln2 rad14 strain (AID 165).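 Note: 0% = growth equal to vehicle treated cultures.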 The note with it: S. cerevisiae cln2 rad14 strain, hits give high values. Summed up:
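The screen exposed genetically defined yeast (cln2 rad14) to test compounds and scored growth inhibition relative to vehicle-treated controls.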

Experiment [5] in a line: NCI Yeast Anticancer Drug Screen. Data for the bub3 strain (AID 167). The settings on record: S. cerevisiae bub3 mutant strain, hits give high values. Summed up: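 Yeast carrying a defined mutation is treated with each compound, and growth is compared with that of vehicle-exposed cells to give inhibition.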
A short description of experiment [6]: NCI Yeast Anticancer Drug Screen. Data for the mlh1 rad18 strain (AID 175). The note with it: S. cerevisiae mlh1 rad18 strain growth inhibition, hits give high values. Summed up:
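Compound-treated yeast growth, normalised to vehicle controls. Strain bears defined DNA repair mutations.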

Setting [7] is: at 5.0 µM (retest, dose inferred, filed as 0.5).
Where [8] appears, read: at 50.0 µM (retest, dose inferred, filed as 5.0).

For `O=[N+]([O-])c1ccc(C2=C[P+](c3ccccc3)(c3ccccc3)C=C(c3ccccc3)O2)cc1`, the growth inhibition is 29% in experiment [1] (setting [7]); 97% (active) in experiment [1] (setting [8]); 91% (active) in experiment [1] (at 50.0 µM); 21% in experiment [2] (setting [7]); 98% (active) in experiment [2] (setting [8]); 90.4% (active) in experiment [2] (at 50.0 µM). The growth inhibition in experiment [3] (setting [7]) was 18%; in experiment [3] (setting [8]) it was 99% (active); in experiment [3] (at 50.0 µM), 85.2% (active); in experiment [4] (setting [7]), 30%; in experiment [4] (setting [8]), 98% (active); in experiment [4] (at 50.0 µM) it was 86.4% (active). The growth inhibition in experiment [5] (setting [7]) was 45%; in experiment [5] (setting [8]), 98% (active); in experiment [5] (at 50.0 µM), 92.2% (active); in experiment [6] (setting [7]) it was 22%; in experiment [6] (setting [8]), 97% (active); in experiment [6] (at 50.0 µM), 92.2% (active).
Take `CC(NNC(=S)N1CCCCCC1)c1cccnn1` (stereo not given): the growth inhibition was 99% (active) in experiment [1] (setting [7]); 99% (active) in experiment [1] (setting [8]); 89% (active) in experiment [1] (at 50.0 µM); 98% (active) in experiment [2] (setting [7]); 99% (active) in experiment [2] (setting [8]); 93% (active) in experiment [2] (at 50.0 µM). The growth inhibition in experiment [3] (setting [7]) is 97% (active); in experiment [3] (setting [8]) it was 99% (active); in experiment [3] (at 50.0 µM), 89.2% (active); in experiment [4] (setting [7]), 98% (active); in experiment [4] (setting [8]), 99% (active); in experiment [4] (at 50.0 µM) it was 90.5% (active). Further, the growth inhibition in experiment [5] (setting [7]) is 98% (active); in experiment [5] (setting [8]) it was 99% (active); in experiment [5] (at 50.0 µM), 91.6% (active); in experiment [6] (setting [7]), 99% (active); in experiment [6] (setting [8]), 99% (active); in experiment [6] (at 50.0 µM), 85% (active).
Take `N#Cc1c(Cl)nnc(-c2ccccc2)c1-c1ccccc1`: the growth inhibition in experiment [1] (setting [7]) was 6%; in experiment [1] (setting [8]), 81% (active); in experiment [1] (at 50.0 µM), 89.3% (active); in experiment [2] (setting [7]), 8%; in experiment [2] (setting [8]), 84% (active); in experiment [2] (at 50.0 µM), 92.2% (active). Also, the growth inhibition in experiment [3] (setting [7]) is -8%; in experiment [3] (setting [8]), 83% (active); in experiment [3] (at 50.0 µM), 92.8% (active); in experiment [4] (setting [7]) it was -1%; in experiment [4] (setting [8]), 66%; in experiment [4] (at 50.0 µM), 93.8% (active). The growth inhibition in experiment [5] (setting [7]) was 1%; in experiment [5] (setting [8]), 91% (active); in experiment [5] (at 50.0 µM) it was 93.5% (active); in experiment [6] (setting [7]), 4%; in experiment [6] (setting [8]), 91% (active); in experiment [6] (at 50.0 µM), 93.6% (active).
As to `COc1ccc(Br)c2c1CC(C(=O)O)CC2` (stereo not given), the growth inhibition was -29% in experiment [1] (setting [7]); -23% in experiment [1] (setting [8]); 8% in experiment [1] (at 50.0 µM); -26% in experiment [2] (setting [7]); 26% in experiment [2] (setting [8]); 4.05% in experiment [2] (at 50.0 µM). Besides, the growth inhibition was -33% in experiment [3] (setting [7]); -22% in experiment [3] (setting [8]); -10.1% in experiment [3] (at 50.0 µM); 6% in experiment [4] (setting [7]); 6% in experiment [4] (setting [8]); -17.2% in experiment [4] (at 50.0 µM). Also, the growth inhibition in experiment [5] (setting [7]) was -13%; in experiment [5] (setting [8]), 13%; in experiment [5] (at 50.0 µM), 11.9%; in experiment [6] (setting [7]) it was -20%; in experiment [6] (setting [8]), -19%; in experiment [6] (at 50.0 µM) it was 2.8%.
With `CCOC(=O)/C=C(\C)c1ccc([N+](=O)[O-])cc1`, the growth inhibition was -158% in experiment [1] (setting [7]); -127% in experiment [1] (setting [8]); 36.1% in experiment [1] (at 50.0 µM); -49% in experiment [2] (setting [7]); -51% in experiment [2] (setting [8]); -17.3% in experiment [2] (at 50.0 µM). Moreover, the growth inhibition in experiment [3] (setting [7]) is -65%; in experiment [3] (setting [8]), -57%; in experiment [3] (at 50.0 µM), -17.9%; in experiment [4] (setting [7]) it was -63%; in experiment [4] (setting [8]), -69%; in experiment [4] (at 50.0 µM), -94.7%. Further, the growth inhibition is -63% in experiment [5] (setting [7]); -54% in experiment [5] (setting [8]); 17.1% in experiment [5] (at 50.0 µM); -153% in experiment [6] (setting [7]); -114% in experiment [6] (setting [8]); 3.95% in experiment [6] (at 50.0 µM).
For `CC(C)Cc1ccc(C(C)/C=C2\CCC(CN3CCCCC3)C2=O)cc1` (stereo not given), the growth inhibition in experiment [1] (setting [7]) is 93% (active); in experiment [1] (setting [8]), 98% (active); in experiment [1] (at 50.0 µM) it was 92.3% (active); in experiment [2] (setting [7]), 90% (active); in experiment [2] (setting [8]), 99% (active); in experiment [2] (at 50.0 µM), 94.2% (active). The growth inhibition in experiment [3] (setting [7]) was 84% (active); in experiment [3] (setting [8]) it was 98% (active); in experiment [3] (at 50.0 µM), 94.2% (active); in experiment [4] (setting [7]), 80% (active); in experiment [4] (setting [8]), 99% (active); in experiment [4] (at 50.0 µM), 92.7% (active). Moreover, the growth inhibition in experiment [5] (setting [7]) is 98% (active); in experiment [5] (setting [8]) it was 98% (active); in experiment [5] (at 50.0 µM), 93.2% (active); in experiment [6] (setting [7]), 94% (active); in experiment [6] (setting [8]), 98% (active); in experiment [6] (at 50.0 µM), 89.6% (active).
With `Cc1cc(Sc2ccccc2)c2c(C)ccc(C(C)C)cc1-2`, the growth inhibition in experiment [1] (setting [7]) is 0%; in experiment [1] (setting [8]), -7%; in experiment [1] (at 50.0 µM), -13.8%; in experiment [2] (setting [7]), -8%; in experiment [2] (setting [8]), -12%; in experiment [2] (at 50.0 µM), 61.4%. Moreover, the growth inhibition in experiment [3] (setting [7]) was 1%; in experiment [3] (setting [8]) it was 6%; in experiment [3] (at 50.0 µM), -0.65%; in experiment [4] (setting [7]) it was -16%; in experiment [4] (setting [8]), -9%; in experiment [4] (at 50.0 µM) it was 78.2% (active). Moreover, the growth inhibition in experiment [5] (setting [7]) is -5%; in experiment [5] (setting [8]), -10%; in experiment [5] (at 50.0 µM), 21.4%; in experiment [6] (setting [7]), -2%; in experiment [6] (setting [8]), -3%; in experiment [6] (at 50.0 µM), 58%.
`COc1ccc(/C(C#N)=C(/N)SCc2ccccc2Cl)cc1`: the growth inhibition in experiment [1] (setting [7]) is -3%; in experiment [1] (setting [8]), 14%; in experiment [1] (at 50.0 µM), 90.9% (active); in experiment [2] (setting [7]), -2%; in experiment [2] (setting [8]), 14%; in experiment [2] (at 50.0 µM), 64.9%. The growth inhibition in experiment [3] (setting [7]) was 10%; in experiment [3] (setting [8]) it was 36%; in experiment [3] (at 50.0 µM) it was 97.2% (active); in experiment [4] (setting [7]), -7%; in experiment [4] (setting [8]), 15%; in experiment [4] (at 50.0 µM), 66.8%. Further, the growth inhibition in experiment [5] (setting [7]) was 3%; in experiment [5] (setting [8]), 49%; in experiment [5] (at 50.0 µM), 83.5% (active); in experiment [6] (setting [7]), -1%; in experiment [6] (setting [8]), 34%; in experiment [6] (at 50.0 µM), 90% (active).
Consider `NCc1ccc(O)c(O)c1O`, for which the growth inhibition in experiment [1] (setting [7]) is -2%; in experiment [1] (setting [8]), 78% (active); in experiment [1] (at 50.0 µM), 14.9%; in experiment [2] (setting [7]), 8%; in experiment [2] (setting [8]) it was 80% (active); in experiment [2] (at 50.0 µM) it was 14.4%. In addition, the growth inhibition in experiment [3] (setting [7]) is 8%; in experiment [3] (setting [8]), 61%; in experiment [3] (at 50.0 µM) it was 38.2%; in experiment [4] (setting [7]), -16%; in experiment [4] (setting [8]), 52%; in experiment [4] (at 50.0 µM), -2.75%. Also, the growth inhibition is -2% in experiment [5] (setting [7]); 82% (active) in experiment [5] (setting [8]); 81.4% (active) in experiment [5] (at 50.0 µM); -22% in experiment [6] (setting [7]); 83% (active) in experiment [6] (setting [8]); 16.3% in experiment [6] (at 50.0 µM).
As to `CCCCCCCCc1cc[n+](C2=C([O-])c3ccccc3C(=O)C2=O)cc1`, the growth inhibition in experiment [1] (setting [7]) is 99% (active); in experiment [1] (setting [8]) it was 97% (active); in experiment [1] (at 50.0 µM), 98.8% (active); in experiment [2] (setting [7]) it was 100% (active); in experiment [2] (setting [8]), 93% (active); in experiment [2] (at 50.0 µM), 98.2% (active). Moreover, the growth inhibition is 100% (active) in experiment [3] (setting [7]); 98% (active) in experiment [3] (setting [8]); 99% (active) in experiment [3] (at 50.0 µM); 99% (active) in experiment [4] (setting [7]); 95% (active) in experiment [4] (setting [8]); 98.5% (active) in experiment [4] (at 50.0 µM). Also, the growth inhibition is 99% (active) in experiment [5] (setting [7]); 99% (active) in experiment [5] (setting [8]); 98.8% (active) in experiment [5] (at 50.0 µM); 100% (active) in experiment [6] (setting [7]); 99% (active) in experiment [6] (setting [8]); 98.2% (active) in experiment [6] (at 50.0 µM).
